Reference: PubChem BioAssay (NCATS)
Inconclusive results are not listed. A number with no mark means an inactive call. The call rests on the fitted dose curve; in most records, active means well fitted inhibition curve with a large enough effect; inconclusive means small, poorly fitted or top-dose-only effect; inactive means flat fitted curve, though single readings scatter.

assay: qHTS to identify inhibitors of the type 1 interferon - major histocompatibility complex class I in skeletal muscle: primary screen against the NCATS Pharmaceutical Collection (AID 1347407); details: human skeletal muscle cells, IFN-b-induced MHC-I HiBiT luminescence, 24 h; series mostly up to 45.9 µM; activity change, negative = inhibition: at the top concentration
In short: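 Immortalized human myoblasts (C25cl48) with HiBiT knocked into endogenous HLA-B*08:01 were stimulated with 4.0 ng/ml IFN-beta and treated with compounds ([…] top 46 uM) for 24 hrs at 37 C. HiBiT lytic luminescence read.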
On the % scale 0 is the no-effect control and ±100 the full control effect.

Q: Which “activity change, negative = inhibition” value does the source give for CC(=O)O[C@]1(C(C)=O)CC[C@H]2[C@@H]3C=C(C)C4=CC(=O)CC[C@]4(C)[C@H]3CC[C@@]21C here?
A: Its value is -0.54%.

Q: Which “activity change, negative = inhibition” value does the source give for OC[C@H]1O[C@@H]2O[C@H]3[C@H](O)[C@@H](O)[C@@H](O[C@H]4[C@H](O)[C@@H](O)[C@@H](O[C@H]5[C@H](O)[C@@H](O)[C@@H](O[C@H]6[C@H](O)[C@@H](O)[C@@H](O[C@H]7[C@H](O)[C@@H](O)[C@@H](O[C@H]8[C@H](O)[C@@H](O)[C@@H](O[C@H]1[C@H](O)[C@H]2O)O[C@@H]8CO)O[C@@H]7CO)O[C@@H]6CO)O[C@@H]5CO)O[C@@H]4CO)O[C@@H]3CO here?
A: Its value is 15.2%.

Q: Which “activity change, negative = inhibition” value does the source give for CCC(C(=O)OCCOCCN(CC)CC)c1ccccc1 (stereo not drawn) here?
A: Its value is -5.26%.

Q: With COc1cc(C)nc(-n2nc(C)cc2OC)n1 as the molecule, how does the “activity change, negative = inhibition” value read?
A: The value was -13.4%.

Q: With CCCCNC(=O)NS(=O)(=O)c1ccc(N)cc1 as the molecule, how does the “activity change, negative = inhibition” value read?
A: The value was -12.4%.

Q: For CCC1Nc2cc(Cl)c(S(N)(=O)=O)cc2S(=O)(=O)N1 (stereo not drawn), which “activity change, negative = inhibition” value is on record?
A: Its value is -2.64%.

Q: Which “activity change, negative = inhibition” value does the source give for CCCCCCCCNC(C)C(O)c1ccc(SC(C)C)cc1 (stereo not drawn) here?
A: Its value is -11.8%.

Q: With CC(C)(Cc1c[nH]c2ccccc12)NCC(O)COc1ccccc1C#N (stereo not drawn) as the molecule, how does the “activity change, negative = inhibition” value read?
A: The value was -13.9%.

Q: Which “activity change, negative = inhibition” value does the source give for OCCOCCN1CCN(C2=Nc3ccccc3Sc3ccccc32)CC1 here?
A: Its value is 7.02%.

Q: For CCNC(=O)/C=C/c1cccc(Br)c1, which “activity change, negative = inhibition” value is on record?
A: Its value is 1.9%.

Q: Which “activity change, negative = inhibition” value does the source give for Cc1cccc(C)c1NC(=O)c1ccccc1C(=O)O here?
A: Its value is 22.6%.

Q: For N#C/C(=C1\SCC(c2ccccc2Cl)S1)n1ccnc1 (stereo not drawn), which “activity change, negative = inhibition” value is on record?
A: Its value is 13.9%.

Q: Which “activity change, negative = inhibition” value does the source give for CCNC(=O)NCc1cccc(Cl)c1 here?
A: The value was -7.86%.

Q: Which “activity change, negative = inhibition” value does the source give for CC1CCc2c(N3CCC(O)CC3)c(F)cc3c(=O)c(C(=O)O)cn1c23 (stereo not drawn) here?
A: The value was -3.39%.

Q: For OC(C#CCN1CCCC1)(c1ccccc1)c1ccccc1, which “activity change, negative = inhibition” value is on record?
A: The value was -5.75%.

Q: With NC1CCN(c2nc3c(cc2F)c(=O)c(C(=O)O)cn3-c2ccc(F)cc2F)C1 (stereo not drawn) as the molecule, how does the “activity change, negative = inhibition” value read?
A: The value was -17.9%.

Q: For O=C(O)C1(C(=O)O)CCC1.[NH2-].[NH2-].[Pt+2], which “activity change, negative = inhibition” value is on record?
A: Its value is 1.28%.

Q: For O=C(O)P(=O)(O)O, which “activity change, negative = inhibition” value is on record?
A: The value was -1.51%.

Q: With C#C[C@]1(O)CC[C@H]2[C@@H]3[C@H](C)CC4=C(CCC(=O)C4)[C@H]3CC[C@@]21C as the molecule, how does the “activity change, negative = inhibition” value read?
A: Its value is -7.68%.

Q: Which “activity change, negative = inhibition” value does the source give for CC(C)[N+](C)(C)CC(O)COc1cccc2ccccc12 (stereo not drawn) here?
A: The value was -15.6%.

Q: With O=C1C(=O)c2ccccc2C(O)=C1C1CCC(c2ccc(Cl)cc2)CC1 (stereo not drawn) as the molecule, how does the “activity change, negative = inhibition” value read?
A: Its value is -2.81%.

Q: Which “activity change, negative = inhibition” value does the source give for O=C(O)CCc1nc2ccccc2[nH]1 here?
A: Its value is 1.31%.

Q: For CN(C)CCOC(c1ccc(Cl)cc1)c1ccccn1 (stereo not drawn), which “activity change, negative = inhibition” value is on record?
A: The value was -6.74%.

Q: Which “activity change, negative = inhibition” value does the source give for O=S(=O)(O)c1ccc(O)cc1 here?
A: The value was 1.52%.

Q: Which “activity change, negative = inhibition” value does the source give for CC[C@]12CCCN3CCc4c(n(c5ccccc45)C(=O)C1)[C@@H]32 here?
A: Its value is -29.3%.

Q: With CCOC(=O)c1ccc(N)cc1 as the molecule, how does the “activity change, negative = inhibition” value read?
A: The value was 1.17%.

Q: Which “activity change, negative = inhibition” value does the source give for O=C(Nc1ccccc1)OCC(CN1CCCCC1)OC(=O)Nc1ccccc1 (stereo not drawn) here?
A: The value was -19.8%.

Q: Which “activity change, negative = inhibition” value does the source give for CC(C)n1c(/C=C/[C@@H](O)C[C@@H](O)CC(=O)O)c(-c2ccc(F)cc2)c2ccccc21 here?
A: The value was -21.8%.

Q: With O=C(Nc1cccc(C2=NCCN2)c1)Nc1cccc(C2=NCCN2)c1 as the molecule, how does the “activity change, negative = inhibition” value read?
A: The value was -2.12% [at 19 µM].

Q: With CC(=C(CCOC(=O)C(C)C)SSC(CCOC(=O)C(C)C)=C(C)N(C=O)Cc1cnc(C)nc1N)N(C=O)Cc1cnc(C)nc1N as the molecule, how does the “activity change, negative = inhibition” value read?
A: Its value is -2.47%.

Q: Which “activity change, negative = inhibition” value does the source give for CC(=O)Nc1ccc(S(=O)(=O)Nc2ccc([N+](=O)[O-])cc2)cc1 here?
A: The value was -3.27%.

Q: With Cc1ccc(S(=O)(=O)NC(=O)NC2CCCC2)cc1 as the molecule, how does the “activity change, negative = inhibition” value read?
A: The value was 9.79%.

Q: For O=C(CCN1CCN2CCCC2C1)N1c2ccccc2Sc2ccc(Cl)cc21 (stereo not drawn), which “activity change, negative = inhibition” value is on record?
A: The value was -14.9% [at 19 µM].

Q: With NC(=O)n1c(O)c(C(=O)c2cccs2)c2cc(Cl)ccc21 as the molecule, how does the “activity change, negative = inhibition” value read?
A: The value was -28.2%.

Q: Which “activity change, negative = inhibition” value does the source give for N#CCC(=O)NN here?
A: Its value is -29%.

Q: For COc1ccc(CN(CCN(C)C)c2ncccn2)cc1, which “activity change, negative = inhibition” value is on record?
A: Its value is 3.95%.

Q: For CC(=O)OC[C@H]1O[C@@H](n2ncc(=O)[nH]c2=O)[C@H](OC(C)=O)[C@@H]1OC(C)=O, which “activity change, negative = inhibition” value is on record?
A: Its value is -13.3%.

Q: For CCCCc1cc2ccccc2c(OCCN(C)C)n1, which “activity change, negative = inhibition” value is on record?
A: The value was -5.78%.
